Bioassay records: PubChem BioAssay, National Center for Advancing Translational Sciences (NCATS)
Abeta yeast res – qHTS for compounds that reverse cellular toxicity of Amyloid beta (A-beta) peptide in yeast: Primary Screen | Potency, µM (highest dose often 46.1 µM), hits mostly activators | AID 1347071, 2019 | yeast expressing A-beta42, growth rescue, OD600, 48 h; response scale: 0% DMSO, 100% iron-clioquinol control | 410,000 compounds, 0.063% hits; further: nearly all actives have a fitted effect of over 55% in size
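Yeast A-beta toxicity model in growth medium with pinned compounds, 48 h at 30 C; growth read as absorbance at 600 nm. Normalized to FeCl3/clioquinol equimolar mix (positive) and DMSO (negative).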
MmCpn inh – Inhibitors of TCP-1 ring complex (TRiC) of Methanococcus maripaludis (MmCpn): qHTS; purified Mm-Cpn ATPase, ADP Transcreener TR-FRET; Chaperonin Mm-Cpn (Methanococcus maripaludis); Potency, µM (titrated, usually from 76.9 µM), most hits filed as inhibitors; 330,000 compounds, 0.031% hits; further: nearly all actives have a fitted effect of over 80% in size
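Quantitative HTS used 25 nM Mm-CPN and 10 uM ATP in magnesium/KCl Tris buffer, pH 7.4, with 1 mM DTT. Hydrolysis ran 30 min at 37°C; ADP was read by HTRF.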
ClpP mod – qHTS Assay for Activators of ClpP; Potency, µM (highest dose often 57.5 µM); 340,000 compounds, 1.9% hits; ATP-dependent Clp protease proteolytic subunit (Bacillus subtilis (strain 168)), P80244; purified B. subtilis ClpP, FRET peptide cleavage, 20 min; AID 651965, 2013; active means well fitted falling curve with a large enough effect; inconclusive means small, poorly fitted or top-dose-only effect; inactive means no such curve, though single readings can be large or run the other way; further: the source files actives as falling curves though it sought activators and does not explain the sign; nearly all actives have a fitted effect of over 65% in size
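FRET quenching reversal measured ClpP activation: 10 microg/mL B. subtilis ClpP at pH 8 with the FRET-FV decapeptide, read at 430 nm after 320 nm excitation. The 20-min minus 0-min signal was scaled between DMSO/no-enzyme wells and ADEP (5.8 microM final).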
FUS suppressor – qHTS for Suppressors of FUS Proteinopathy: Primary screen using FUS-linked yeast assay; S. cerevisiae FUS-expressing, growth rescue, OD600, 24 h; Potency, µM (series often up to 76.6 µM), most hits filed as activators; 390,000 compounds, 0.24% hits; AID 1347120, 2019; further: nearly all actives have a fitted effect of over 55% in size
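Restored growth of FUS-toxic S. cerevisiae, read as 600 nm absorbance after 24 h at 30C in galactose medium (starting OD 0.005). Controls CP55940 and DMSO.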
TDP-43 yeast inh – qHTS of TDP-43 Inhibitors; TDP-43 expressing yeast growth rescue, BacTiter-Glo, 24 h; 410,000 compounds, 1.8% hits; Potency, µM (doses to about 46.1 µM), actives largely listed as activators; AID 652104, 2013; further: nearly all actives have a fitted effect of over 50% in size
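In this qHTS, compounds that restore growth of yeast expressing TDP-43 appear as activators. Cells (OD600=0.02, galactose medium, raffinose-pregrown) are incubated with compound 24 hr at 30 deg C and growth is quantified by BacTiter-Glo.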
aSyn yeast inh – qHTS of alpha-syn Inhibitors; Yeast expressing alpha-synuclein, growth rescue, BacTiter-Glo, 24 h; Potency, µM (series often up to 46.1 µM), hits mostly activators; 370,000 compounds, 0.14% hits; AID 652106, 2013; further: nearly all actives have a fitted effect of over 65% in size
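Galactose-induced alpha-syn yeast (OD600=0.02, raffinose-pregrown) + pinned cpd, 24 hr, 30 deg C; growth by BacTiter-Glo luminescence. Growth restoration scores as activation.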
Hits are given with their value; – = inactive; ? = inconclusive; · = no result shown; [ ] = another dose, or the depositor's remark. An excerpt weighted towards active compounds, which were near 3.6% of everything screened. Unless noted, the call rests on the fitted dose curve; in most records, active means well fitted curve in the direction sought with a large enough effect; inconclusive means small, poorly fitted or top-dose-only effect, or another doubt; inactive means no such curve, though single readings can be large; an effect the other way counts as inactive or inconclusive.

SMILES | Abeta yeast res | MmCpn inh | ClpP mod | FUS suppressor | TDP-43 yeast inh | aSyn yeast inh
CCOC(=O)c1c(-c2cccc([N+](=O)[O-])c2)cn2ccccc12 | – | – | · | – | –[0.397 µM] | –
Cc1cccc(NS(=O)(=O)c2ccc(C3CCCCC3)cc2)c1 | – | – | – | – | ? | –
COc1ccc(-c2ccc(-c3noc(-c4ccc(OC)c(OC)c4)n3)c(OC)n2)cc1 | · | – | · | · | · | ·
COCCN(C(=O)COC(=O)Cc1coc2cc3c(cc12)CCC3)c1c(N)n(Cc2ccccc2)c(=O)[nH]c1=O | – | – | 17.8µM | ? | – | –
Cc1ccc(-n2nc(C)c3c(C)c(CCC(=O)NCc4ccccc4Cl)c(C)nc32)cc1 | – | · | – | – | – | ·
O=C(Nc1ccc2c(c1)OCCO2)C1C(=O)Nc2ccccc2C(=O)N1C1CCCCC1 (stereo not drawn) | – | · | – | – | – | –
COc1cccc2c(NCc3ccccc3)nc(-n3c(N)nc4ccccc43)nc12 | · | · | · | – | · | ·
Cc1cnc2ccc3ccccc3c2c1C | · | · | – | · | · | ·
CCCC(=O)Nc1ccc(C(=O)N/N=C/c2ccc([N+](=O)[O-])o2)cc1 | – | – | 31.6µM | – | – | –
COCCNC(=O)Cn1c(-c2cccs2)cc2cc(Cl)ccc21 | – | · | 28µM | – | – | ·
CCCN1CCC(NC(=O)Nc2ccccc2C(=O)OC)CC1 | – | – | 28µM | – | – | –
Cc1ccc(S(=O)(=O)CC(=O)Nc2nc(-c3ccccc3)cs2)cc1 | – | – | – | – | 10µM | –
COc1ccc(NC(=O)c2ccc3ncsc3c2)cc1 | ? | – | – | – | 7.1µM | –
O=C(Nc1ccc2nc(SCC(=O)N3CCCc4ccccc43)sc2c1)c1cccc(Cl)c1 | – | · | 14µM | ? | – | ·
CC(C)COc1ccc(C(=O)NCC2OCCc3ccccc32)cc1 (stereo not drawn) | – | · | – | – | – | ·
N=C(N)Sc1nc(N2CCCCC2)nc(N2CCCCC2)n1 | – | – | – | · | – | –
COc1cccc(NC(=O)Nc2cccn(Cc3ccc(C)cc3)c2=O)c1 | – | – | – | – | – | –
CCOC(=O)N1CCN(c2nc3ccccc3nc2C(C#N)C(=O)NCCc2ccccc2)CC1 (stereo not drawn) | – | – | 14µM | – | – | –
CCCSc1ncnc2c1c(-c1ccccc1)cn2-c1ccccc1OC | – | · | – | – | – | ·
CCCCN(CCCC)c1ccc(Cn2ccc3ccccc32)cc1 | · | · | – | · | · | –
COc1cccc(OCC(=O)O/N=C(\N)c2ccc(OC)c(OC)c2)c1 | – | – | – | · | 11.2µM | –
COc1ccc(CCNC(=O)Cn2c(-c3cccs3)cc3cc(F)ccc32)cc1OC | – | · | – | – | – | ·
Cc1ccc(NCc2ccc([N+](=O)[O-])s2)cc1 | – | – | – | – | 11µM | –
CCOC(=O)/C=C/C(=O)OCC(=O)Nc1ccc([N+](=O)[O-])cc1 | · | – | – | – | 14µM | –
CCOc1cc2oc(=O)c3c(c2cc1Cl)CCC3 | – | –[15.4 µM] | – | – | – | –
SMILES | Abeta yeast res | MmCpn inh | ClpP mod | FUS suppressor | TDP-43 yeast inh | aSyn yeast inh
Cc1cc(NS(=O)(=O)c2ccc(NC(=O)Cc3ccc(Cl)c(Cl)c3)cc2)on1 | · | · | · | – | · | ·
Cc1[nH]nc2c1C(c1ccc(O)cc1)C1=C(CC(C)(C)CC1=O)N2 (stereo not drawn) | – | – | · | – | –[9.22 µM] | –
CCn1c(C)cc2c(c1=O)C(c1ccncc1)C(C#N)=C(N)O2 (stereo not drawn) | – | – | – | – | – | –
COc1ccc(Cn2ccc3ccc(-c4ccc5ccn(Cc6cccc(F)c6)c5c4)cc32)cc1 | · | · | · | – | · | ·
COC(=O)c1c(-c2ccc(OC)cc2)sc2ccccc12 | · | 35µM | · | · | · | ·
CN(CCOC(=O)c1occ2ccccc12)C1CN(Cc2cn(Cc3ccccc3Cl)nn2)S(=O)(=O)C1 (stereo not drawn) | · | · | · | – | · | ·
Cc1ccc(NC(=O)CCc2c(C)nc3cc(-c4ccccc4)nn3c2C)cc1F | – | · | 28µM | – | – | ·
CCn1cc(S(=O)(=O)c2ccccc2)c(=O)c2cc(F)c(N3CCN(c4ccccc4)CC3)cc21 | – | · | ? | – | – | ·
CCCCc1n[nH]c2c1/C(=N/O)CC(c1ccccc1)C2 (stereo not drawn) | – | – | 18µM | – | – | –
CCN(CC(=O)NCc1cccs1)C(=O)/C=C/c1cc(OC)c(OC)c(OC)c1 | – | – | 16µM | – | – | –
O=C(Nc1ccc(Br)cc1)c1ccc2ncsc2c1 | – | – | · | – | 3.2µM | –
Cc1cc(N2CCOCC2)nc2ccc(NC(=O)CCC(=O)N3CCN(c4ccccc4)CC3)cc12 | – | – | · | – | – | –
c1ccc(CNc2ncnc3scc(-c4cccs4)c23)nc1 | – | – | – | – | 18µM | –
O=S(=O)(Nc1ccc2c(c1)OCO2)c1cccc(Br)c1 | – | – | – | · | 13µM | –
COc1ccc(-c2noc(N(c3cccc(Cl)c3)c3nc(-c4ccc(OC)c(OC)c4)no3)n2)cc1OC | – | · | – | – | – | ·
COc1ccc(OC)c(-c2cc(C(=O)N3CCN(c4ccccc4)CC3)no2)c1 | – | – | ? | ? | 22µM | –
COc1ccc(CCNC(=O)c2ccc3c(c2)N(Cc2ccc(Cl)cc2)C(=O)c2ccccc2S3)cc1OC | – | · | – | – | – | ·
NC(=S)NN=C1CSSC1 | ? | · | – | – | 20µM | 2.82µM
